Source: PubChem
Shown are actives, neighbours in structure and some others; about 3.5% of the full set was active somewhere.
Vc quorum ag-1 – induces V. cholerae light production without autoinducers | activation, % at 18.7 µM | AID 588436 | V. cholerae BH1578 lux reporter, luminescence, 6 h | 350,000 tested, 0.16% active; in the data active means activation mostly above about 9.7%, no sharp cut-off; inconclusive means no clear call, values can overlap the other calls; inactive means mostly below about 3.7%
BoNT F protease – blocks Botulinum neurotoxin F light chain protease; 360,000 tested, 0.22% active; inhibition, % at 10 µM; Multiplex microsphere protease cleavage assay, flow cytometry; in the data active means inhibition above about 35%, passing the limit was not always enough; inconclusive means no clear call, values can overlap the other calls
Autofluor counter – compound fluorescence in toxin protease inhibitor counterscreen. compound autofluorescence counterscreen, microsphere flow cytometry; stronger effect = higher value. fluorescence intensity (test concentration not listed). 360,000 tested, 3.1% active; in the data active means fluorescence intensity above about 16000; inconclusive means no clear call, values can overlap the other calls
BoNT A protease – inhibitors of Botulinum neurotoxin A light chain protease; AID 588499; inhibition, % at 10 µM; multiplex microsphere protease substrate cleavage, flow cytometry; 360,000 tested, 0.17% active
Anthrax LF inh2 – inhibitors of Bacillus anthracis lethal factor protease | P15917 | 360,000 tested, 0.12% active | multiplex microsphere protease cleavage assay, LF | inhibition, % at 10 µM
Vc quorum ag-2 – quorum light induction in BH1578 reporter strain; V. cholerae BH1578 lux reporter, luminescence, 6 h; activation, % at 50 µM; shares compounds with Vc quorum ag-1; 620 tested, under 10 active; call rule not given here
Each line names hits and unclear results; the compound was inactive in the other large screens (follow-up assays come after a bar, where shown). Unless noted, no stated cut-off is given here; in the data, active means inhibition above about 30%; inconclusive means no clear call, values can overlap the other calls; inactive means below that.

Cc1cccc(C(=O)NCC(c2cccs2)N2CCOCC2)c1 (stereo not drawn)	none | Vc quorum ag-2 inactive
Cc1cc(N2CCC(C)CC2)nc2ccc(N3C(=O)CCC3=O)cc12	none | Vc quorum ag-2 inactive
O=C(O)C(c1ccccc1)C(O)c1ccc2c(c1)OCO2 (stereo not drawn)	none (no result: Vc quorum ag-1)
O=C(Nc1cccc(F)c1)C1CCCN1S(=O)(=O)c1cccc2cccnc12 (stereo not drawn)	none
Cc1ccccc1-c1cnc(C(O)c2ccc(Cl)cc2C)[nH]1 (stereo not drawn)	none
Cc1cccc(N2CCN(C(=O)Cn3cccc3C(=O)c3ccccc3)CC2)c1C	none | Vc quorum ag-2 inactive
Cc1nc2ccccc2c2oc(C(=O)N3CCN(c4ccc([N+](=O)[O-])cc4)CC3)cc12	none
COc1cccc(-c2cnc(C(O)c3ccc(-c4ccccc4)cc3)[nH]2)c1 (stereo not drawn)	none
CC(C)CNC(=O)c1c2c(nc3ccccc13)-c1ccccc1CC2	Vc quorum ag-1 16.7 | Vc quorum ag-2 inactive
CC(=O)c1ccc(Oc2cc(C)nc(NCc3ccccc3)n2)cc1	Vc quorum ag-1 25 | Vc quorum ag-2 inactive
Cn1c(=O)c2c(nc(SCCN3CCOCC3)n2Cc2cccc3ccccc23)n(C)c1=O	Autofluor counter 19656 | Vc quorum ag-2 inactive
O=C(COC(=O)c1cc(S(=O)(=O)N2CCOCC2)ccc1F)NCc1ccco1	none
CCNC(=O)OCc1cn(-c2ccccc2)nn1	Vc quorum ag-1 active | Vc quorum ag-2 inactive
CCC(=O)c1coc2ccc(O)cc12	Vc quorum ag-1 25.0 | Vc quorum ag-2 inactive
COc1ccc(-c2cccc(NS(=O)(=O)c3cc([N+](=O)[O-])c(C)c([N+](=O)[O-])c3)c2)nn1	none
Cc1ccc(/C=C/C(=O)OCC(=O)NCCc2ccc(S(N)(=O)=O)cc2)o1	Vc quorum ag-1 25.6 | Vc quorum ag-2 inactive
CCOC(=O)C1CCN(C(=O)C2c3ccccc3C(=O)N(C)C2c2ccc(OC)cc2)CC1 (stereo not drawn)	Vc quorum ag-1 17 | Vc quorum ag-2 inactive
COc1ccc(C2/C(=C(/O)c3ccc4c(c3)CC(C)O4)C(=O)C(=O)N2CCN2CCOCC2)cc1OC (stereo not drawn)	none
O=C(NCCc1ccc(Cl)cc1)c1cnccn1	none
CN1C(=O)CC(N2CCN(CC(=O)N3CCCC3)CC2)C1=O (stereo not drawn)	none
Cc1cc(NC2CCCCC2)nc(-c2ccccc2O)n1	Vc quorum ag-1 17 | Vc quorum ag-2 inactive
CCC(Oc1ccccc1)C(=O)Nc1ccc(-c2nnc(-c3ccco3)o2)cc1 (stereo not drawn)	Vc quorum ag-1 17 | Vc quorum ag-2 inactive
COc1ccc(S(=O)(=O)N2CCSC2c2ccc(N)cc2)cc1 (stereo not drawn)	none | Vc quorum ag-2 inactive
CCCCN1C(=O)C(O)(CC(=O)c2ccccc2OC)c2ccccc21 (stereo not drawn)	none
Cc1ccc(S(=O)(=O)N2Cc3ccccc3CC2C(=O)Nc2ccc3c(c2)OCO3)cc1 (stereo not drawn)	none | Vc quorum ag-2 inactive
CCOc1ccc(S(=O)(=O)N2CCCC(C(=O)N3CCCC3)C2)cc1 (stereo not drawn)	none
CC(C)C(C)NC(=O)CN1C(=O)NC(c2ccccc2)(c2ccccc2)C1=O (stereo not drawn)	none
CCOC(=O)c1c(C)[nH]c(C(=O)OCc2ccc(C)cc2)c1C	none
Clc1ccc(OCCCc2nc(-c3ccncc3)no2)c(Cl)c1	none (no result: Vc quorum ag-1)
CCn1c(SCC(=O)N2c3ccccc3CCc3ccccc32)nc2c1c(=O)n(C)c(=O)n2C	none
O=[N+]([O-])c1ccc(N(CCO)CCO)c2c1no[n+]2[O-]	Vc quorum ag-1 39 | Vc quorum ag-2 inactive
Cn1cccc1C(=O)OCc1cc(-c2ccco2)on1	Vc quorum ag-1 31 | Vc quorum ag-2 inactive
Cc1ccc(C(=O)OCC(=O)Nc2ccc(N(C)C)cc2)cc1NC(=O)c1ccco1	none
CCCS(=O)(=O)N1CCC(C(=O)N2CCN(C(=O)OCC)CC2)CC1	Vc quorum ag-1 15.0 | Vc quorum ag-2 inactive
Cc1cc(C)cc(OC(C)c2ccnc3nc(/N=C/N(C)C)nn23)c1 (stereo not drawn)	none
Cc1ccc(OCc2nc(-c3ccccc3)no2)c(C)c1	none (no result: BoNT F protease, Autofluor counter, BoNT A protease, Anthrax LF inh2)
Cc1cccc(-n2ncc3c2CCCC3NC(=O)CCN2CCCO2)c1C (stereo not drawn)	none (no result: BoNT F protease, Autofluor counter, BoNT A protease, Anthrax LF inh2)
Cc1ccc(S(=O)(=O)N(C)C)cc1NC(=S)N1CCc2ccccc21	none
CC(=O)Oc1ccc(-c2ccc(C(=O)O)cc2)cc1	Vc quorum ag-1 25 | Vc quorum ag-2 inactive
COc1ccc(C(CNC(=O)COc2ccc(F)cc2Cl)N2CCOCC2)cc1 (stereo not drawn)	none (no result: BoNT F protease, Autofluor counter, BoNT A protease, Anthrax LF inh2)
OC(COCc1ccccc1)COCc1ccccc1	none
CN(C(=O)Cn1cc(C(F)(F)F)cc(Cl)c1=O)C1CCS(=O)(=O)C1 (stereo not drawn)	none | Vc quorum ag-2 inactive
COc1ccc(CC(=O)N2CCC(Nc3nc4ccccc4n3Cc3ccc(F)cc3)CC2)cc1	Vc quorum ag-1 15.4 | Vc quorum ag-2 inactive
Cc1cc(C)cc(OC(=O)c2cccnc2)c1	Vc quorum ag-1 32 | Vc quorum ag-2 inactive
Cc1ccc(C)c(N2CCN(C(c3ccc(N(C)C)cc3)c3nnnn3C(C)(C)C)CC2)c1 (stereo not drawn)	Vc quorum ag-1 38 | Vc quorum ag-2 inactive
Cn1nc(C(C)(C)C)c(NC(=O)c2cccs2)c1C(C)(C)C	BoNT F protease inconclusive
Cc1ccc(C(=O)COc2cc(C)nc3nncn23)cc1	Vc quorum ag-1 923, BoNT F protease inconclusive, BoNT A protease inconclusive | Vc quorum ag-2 inactive
CC(=O)c1cccc(NC(=O)CSc2nc(=O)n(CCCN3CCOCC3)c3c2CCC3)c1	Vc quorum ag-1 31, Autofluor counter inconclusive | Vc quorum ag-2 inactive
CCOC(=O)c1nnn(-c2nonc2N)c1CN1CCc2ccccc2C1	Autofluor counter 20264 | Vc quorum ag-2 inactive
COCCN(C(=O)CSc1nnc(C)n1-c1ccccc1)c1c(N)n(Cc2ccccc2)c(=O)[nH]c1=O	none
Cc1ccccc1OC(C)c1nc(-c2ccccc2)no1 (stereo not drawn)	none | Vc quorum ag-2 inactive
CCCCN1C(=O)C(O)(CC(=O)c2ccccn2)c2ccccc21 (stereo not drawn)	Vc quorum ag-1 44 | Vc quorum ag-2 inactive
Cc1ccc(-n2nnc(-c3cccnc3Cl)n2)cc1	none
Cc1ccc2c(c1)CNc1ccccc1O2	none
CN(Cc1cn[nH]c1-c1cc2ccccc2o1)CC1CCOCC1	Vc quorum ag-1 25 | Vc quorum ag-2 inactive
CCOC(=O)Nc1ccc(S(=O)(=O)Nc2cc(C)nc(C)n2)cc1	none | Vc quorum ag-2 inactive
O=C(COC(=O)c1cccc(Cl)c1)Nc1cccc(S(=O)(=O)NC2=NCCC2)c1	none
O=C(NC1CC(=O)N(c2ccc3c(c2)OCCO3)C1)N1CCC(O)CC1 (stereo not drawn)	none
CCCn1c(O)c(CN2CCCCC2)c(C)c(C#N)c1=O	none
CC(=O)c1cccc(NC(=O)COC(=O)Cc2ccc(Cl)cc2)c1	Autofluor counter inconclusive | Vc quorum ag-2 inactive
O=C(Nc1nnc(C(F)(F)F)s1)C1COc2ccccc2O1 (stereo not drawn)	none | Vc quorum ag-2 inactive
Cc1nn(CC(=O)NC(=O)c2ccccc2)c(C)c1[N+](=O)[O-]	none
Cc1ccc(C(=O)OCC(=O)Nc2ccccc2)cc1NC(=O)c1ccco1	Autofluor counter 17209 | Vc quorum ag-2 inactive
COc1ccc2cc(C(c3nnnn3C3CCCC3)N3CCc4ccccc4C3)c(=O)[nH]c2c1 (stereo not drawn)	none
CC(=O)c1ccc(N2CCN(C(=O)CCC(=O)Nc3ccc4nc(N5CCN(C)CC5)cc(C)c4c3)CC2)cc1	none
